PubChem BioAssay (Tox21)
Where “and” joins values, the source holds several entries; their conditions need not be identical. Equal entries are not always repeated. Results filed as inconclusive are left out. Where a call stands in place of a potency, no number is given. Where a structure was tested more than once in an assay, its records may differ in their call. Calls of active or inactive are those of the source. Calls come from the whole dose curve.
Potency is the fitted concentration of half-maximal effect.

What follows are molecules tested against 5-hydroxytryptamine receptor 2A (Homo sapiens) (UniProt P28223) (assay: 5-hydroxytryptamine receptor 2A (HTR2A) small molecule antagonists, cell-based qHTS assay (AID 1963586; note: nearly all actives have a fitted effect of over 45% in size)). Settings: HTR2A-CHO cells, DOI-induced calcium flux, fluorescence; series mostly up to 61.5 µM.
5-hydroxytryptamine receptor 2A (Homo sapiens), sequence (P28223 whole entry, looked up): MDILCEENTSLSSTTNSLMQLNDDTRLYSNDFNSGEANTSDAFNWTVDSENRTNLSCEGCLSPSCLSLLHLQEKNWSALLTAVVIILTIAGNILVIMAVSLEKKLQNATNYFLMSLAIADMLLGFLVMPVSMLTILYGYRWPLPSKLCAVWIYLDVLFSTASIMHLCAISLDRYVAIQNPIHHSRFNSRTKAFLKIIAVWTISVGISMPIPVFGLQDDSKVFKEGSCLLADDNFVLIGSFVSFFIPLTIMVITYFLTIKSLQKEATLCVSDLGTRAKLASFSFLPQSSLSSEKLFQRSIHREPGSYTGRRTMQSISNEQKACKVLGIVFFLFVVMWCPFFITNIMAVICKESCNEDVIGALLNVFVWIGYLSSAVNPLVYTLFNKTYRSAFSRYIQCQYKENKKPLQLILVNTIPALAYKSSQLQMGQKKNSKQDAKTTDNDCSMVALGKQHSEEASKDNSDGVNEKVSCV
From the text: National Center for Advancing Translational Sciences [NCATS]
Division of Preclinical Innovation [DPI]
U.S. Environmental Protection Agency [EPA]
National Institutes of Environmental Health Sciences [NIEHS]
National Toxicology Program [NTP]
U.S. Food and Drug Administration [FDA]
The HTR2A receptor is a subtype of the 5-HT2 receptor that belongs to the serotonin receptor family and is a G protein-coupled receptor (GPCR). The HTR2A-CHO cell line stably expressing human 5-hydroxytryptamine receptor 2A (HTR2A) can be used for screening antagonists of interactions between 5-HT2 and its ligands. The HTR2A-CHO calcium flux assay is a homogeneous fluorescence-based assay for detecting the intracellular calcium level using FDSS kinetic plate reader system.
Tox21 Assay Protocol Summary:
HTR2A-CHO cells were dispensed at 2000 cells/3uL/well in 1536-well black-clear bottom plates using a Multidrop Dispenser. After the assay plates were incubated at a 37 C/5% CO2 incubator for 18 h, 3 uL of Dye Loading Buffer was transferred to the assay plate by a Flying Reagent Dispenser. The assay plates were incubated at 37 C for 1h. For antagonist mode, 23 nL of compounds dissolved in DMSO, positive controls or DMSO only was transferred to the assay plate by a pin tool. After 5 min incubation at room temperature, 1.5 uL of 4-Iodo-2,5-dimethoxy-alpha-methylbenzeneethanamine hydrochloride (DOI) at 4nM was added to each well. The fluorescence intensity in the plates was measured using FDSS 7000EX kinetic plate reader for 3 min at 1 sec intervals.
For `c1ccc(OCCOc2ccccc2)cc1`, the Potency was “inactive”.
For `NCCCCCCN`, the Potency was “inactive”.
For `CC(=O)CC(=O)N(C)C`, the Potency was “inactive”.
With `Clc1ccccn1` the Potency was “inactive”.
`CC(=O)c1ccc(S(=O)(=O)NC(=O)NC2CCCCC2)cc1` was tested, and the Potency was “inactive”.
`CC(C)OB(OC(C)C)OC(C)C` was tested, and the Potency was “inactive”.
In the case of `C/C=C(C)/C=C/C=C(C)C`, the Potency was “inactive”.
`CCCOC(=O)NCCCN(C)C` was tested, and the Potency was “inactive”.
For `O=[Se](O)O`, the activity, negative = inhibition was 3.34% [at 12.7 µM] (inactive).
With `CCCCCCOCCO` the Potency was “inactive”.
With `O=Cc1ccc(CO)o1` the Potency was “inactive”.
For `CC(C)(N)CO`, the Potency was “inactive”.
With `N#Cc1ccccc1` the Potency was “inactive”.
For `CCC(C)OC(=O)c1ccc(O)cc1` (stereo not given), the Potency was “inactive”.
With `O=C(OCCOCCOC(=O)c1ccccc1)c1ccccc1` the Potency was “inactive and 7.5 nM (active)”.
With `O=S(=O)(O)c1ccc2cc(O)ccc2c1` the Potency was “inactive”.
With `Cc1cccc(O)c1C` the Potency was “inactive”.
In the case of `CCCCCCCCCCCC(=O)OC`, the Potency was “inactive”.
For `CCCC(C)=O`, the Potency was “inactive”.
For `NNc1ccc(C(=O)O)cc1`, the Potency was “inactive”.
For `C=CCCCCCCCCCC`, the Potency was “inactive”.
`c1cnc2c(c1)ccc1cccnc12` was tested, and the Potency was “inactive”.
`F[B-](F)(F)F` was tested, and the Potency was “inactive”.
`CC1(C)O[C@@H]2[C@@H](CO[C@@]3(COS(N)(=O)=O)OC(C)(C)O[C@@H]23)O1` was tested, and the Potency was “inactive”.
With `CCOc1ccc(NC(=O)CC(C)O)cc1` (stereo not given) the Potency was “inactive”.
`O=C(O)c1ccc(O)cc1` was tested, and the Potency was “inactive”.
For `NC1CCCCC1`, the Potency was “inactive”.
With `O=CCCCC=O` the Potency was “inactive”.
`CC(C)c1cccc(C(C)C)c1` was tested, and the Potency was “inactive”.
`CCCCCCC(C)O` (stereo not given) was tested, and the Potency was “inactive”.
For `CCCCC(CC)COC(=O)/C=C\C(=O)OCC(CC)CCCC` (stereo not given), the Potency was “inactive”.
In the case of `CCCCCCO`, the Potency was “inactive”.
`COc1ccc(Nc2ccccc2)c(C)c1` was tested, and the Potency was “inactive and 21.1 µM (active)”.
For `c1cc(-c2ccncc2)ccn1`, the Potency was “inactive”.
In the case of `CCCCNC(=O)NS(=O)(=O)c1ccc(C)cc1`, the Potency was “inactive”.
With `O=C(OCC1CCC2OC2C1)C1CCC2OC2C1` (stereo not given) the Potency was “inactive”.
For `CCNc1cccc(C)c1`, the Potency was “inactive”.
In the case of `O=C1CCCCCCCCCCC1`, the Potency was “inactive”.
With `Clc1ccc(Cl)c(Cl)c1Cl` the Potency was “inactive”.
With `CCCCCCCCCCCCS` the Potency was “inactive”.
